The values that follow come from PubChem BioAssay (NCATS).

Molecules are shown by their SMILES. Results filed as inconclusive are left out. Active and inactive are the calls of the source. Calls follow the shape of the dose curve; as a rule, active = well fitted cell-killing curve with a large enough effect; inconclusive = small, poorly fitted or top-dose-only effect; inactive = flat fitted curve, though single readings scatter.
% is scaled to controls: 0 for no effect and ±100 for the full control effect.

This experiment is described as follows: qHTS assay to identify small molecule inhibitors of chordoma cells - UCH-2 (AID 1259356). The note with it: UCH-2 chordoma viability, CellTiter-Glo ATP luminescence, 48 h; series mostly up to 46.1 µM; activity change, negative = inhibition: at the top concentration. (In general: In qHTS, concentration-response curves come from the screen itself.)
`c1ccc(-n2cnnn2)cc1`: the “activity change, negative = inhibition” value is -1.26% (inactive).

For the compound `CC1(C)C(\C=C/C=C\C=C/C=C2/N(CCCCS(=O)(=O)O)c3ccc4ccccc4c3C2(C)C)=[N+](CCCCS(=O)(=O)[O-])c2ccc3ccccc3c21`, the “activity change, negative = inhibition” value was 1.63% (inactive).

For the compound `Cc1c(Cl)cccc1Nc1ncccc1C(=O)O`, the “activity change, negative = inhibition” value is 0.813% (inactive).

Take `CCCCCCCCCCCCCCCC(=O)OC[C@H](COP(=O)([O-])OCC[N+](C)(C)C)OC(=O)CCCCCCCCCCCCCCC`: the “activity change, negative = inhibition” value was 9.51% (inactive).

Consider `COc1ccc(/C=C/C(=O)OCCC(C)C)cc1`, for which the “activity change, negative = inhibition” value was 9.44% (inactive).

For `CC(=O)Nc1ccc(OC(=O)c2ccccc2O)cc1`, the “activity change, negative = inhibition” value was 13.7% (inactive).

`Cc1ccc(S(=O)(=O)NC(=O)N[C@@H](C)Cc2ccccc2)cc1`: the “activity change, negative = inhibition” value was -11.4% (inactive).

Take `CC(C)CCCC(C)NC(C)C` (stereo not drawn): the “activity change, negative = inhibition” value was 12.7% (inactive).

As for `CCCCCCCCCCCCCCCCCC(=O)OCC(C)O` (stereo not drawn), the “activity change, negative = inhibition” value is 1.51% (inactive).

For `N=C(N)n1cccn1`, the “activity change, negative = inhibition” value was 20.5% (inactive).

Turning to `CCOC(=O)Oc1c(OC)cc(C(=O)O[C@@H]2C[C@@H]3CN4CCc5c([nH]c6cc(OC)ccc56)[C@H]4C[C@@H]3[C@H](C(=O)OC)[C@H]2OC)cc1OC`, the “activity change, negative = inhibition” value is 11.4% [at 20.6 µM] (inactive).

Regarding `COc1ccc(C(=O)/C(Br)=C\C(=O)O)cc1`, the “activity change, negative = inhibition” value is -11.6% (inactive).

Turning to `CCC(Oc1ccccc1)C(=O)N[C@@H]1C(=O)N2[C@@H]1SC(C)(C)[C@@H]2C(=O)O` (stereo partly drawn), the “activity change, negative = inhibition” value is 11.3% (inactive).

Consider `O=C1CC[C@@H](C(=O)N[C@H]2C[C@@H]2c2ccccc2)N1`, for which the “activity change, negative = inhibition” value is 10.2% (inactive).

In the case of `CC(=O)N=c1sc(S(N)(=O)=O)nn1C`, the “activity change, negative = inhibition” value is 27.6% [at 20.6 µM] (inactive).

For `CCc1ccc(S(=O)(=O)O)cc1`, the “activity change, negative = inhibition” value is 3.87% (inactive).

With `C[C@]12CC[C@@H]3c4ccc(O)cc4CC[C@H]3[C@@H]1CC[C@@H]2OP(=O)(O)O`, the “activity change, negative = inhibition” value is 4.43% (inactive).

`CC(C)C[C@H](NC(=O)[C@@H](COC(C)(C)C)NC(=O)[C@H](Cc1ccc(O)cc1)NC(=O)[C@H](CO)NC(=O)[C@H](Cc1c[nH]c2ccccc12)NC(=O)[C@H](Cc1cnc[nH]1)NC(=O)[C@@H]1CCC(=O)N1)C(=O)N[C@@H](CCCN=C(N)N)C(=O)N1CCC[C@H]1C(=O)NNC(N)=O`: the “activity change, negative = inhibition” value is 13.3% (inactive).

Regarding `CCN(CC)CCOC(=O)c1cccnc1`, the “activity change, negative = inhibition” value was -15.7% (inactive).

Regarding `COC(=O)[C@@H](N)CS`, the “activity change, negative = inhibition” value is -5.08% (inactive).

As for `CCCc1nc(C(C)(C)O)c(C(=O)OCc2oc(=O)oc2C)n1Cc1ccc(-c2ccccc2-c2nn[nH]n2)cc1`, the “activity change, negative = inhibition” value was -0.274% (inactive).

On to `C[C@@H]1C/C=C/C=C/C=C/C=C/[C@H](O[C@@H]2O[C@H](C)[C@@H](O)[C@H](N)[C@@H]2O)C[C@@H]2O[C@](O)(C[C@@H](O)C[C@H]3O[C@@H]3/C=C/C(=O)O1)C[C@H](O)[C@H]2C(=O)O`, for which the “activity change, negative = inhibition” value is 2.63% (inactive).

Take `O=C(CCCCCCCCCCCCC1CCCC1)Nc1ccc(S(=O)(=O)c2ccc(NC(=O)CCCCCCCCCCCCC3CCCC3)cc2)cc1`: the “activity change, negative = inhibition” value is -0.546% (inactive).

As for `CCC(Cc1c(I)cc(I)c(O)c1I)C(=O)O` (stereo not drawn), the “activity change, negative = inhibition” value was 7.67% (inactive).

Regarding `O=C1c2ccccc2C(=O)C1c1ccc(F)cc1`, the “activity change, negative = inhibition” value is 3.51% (inactive).

As for `CC1CCCC(C)N1NC(=O)c1ccc(Cl)c(S(N)(=O)=O)c1` (stereo not drawn), the “activity change, negative = inhibition” value was 2.57% [at 20.6 µM] (inactive).

`CC(C)(C)NCC(O)c1ccc(O)c(CO)n1` (stereo not drawn): the “activity change, negative = inhibition” value is 8.77% (inactive).

As to `COc1ccc(C(=O)CCC(=O)O)c2ccccc12`, the “activity change, negative = inhibition” value was -0.418% (inactive).

`O=C(O)c1cc(N=Nc2ccc(O)c(C(=O)O)c2)ccc1O`: the “activity change, negative = inhibition” value was 3.04% (inactive).

Regarding `O=C(O)CCC/C=C\C[C@@H]1[C@@H](/C=C/[C@@H](O)COc2cccc(Cl)c2)[C@H](O)C[C@@H]1O`, the “activity change, negative = inhibition” value is 16.7% (inactive).

For `CC1CC(OC(=O)C(O)c2ccccc2)CC(C)(C)C1` (stereo not drawn), the “activity change, negative = inhibition” value is 6.07% (inactive).

With `OC/C=C/c1ccccc1`, the “activity change, negative = inhibition” value was 0.352% (inactive).

For `CNC(=O)C[C@@H](N)C(=O)N[C@@H](C(=O)N[C@@H]1C(=O)N2[C@@H]1SC(C)(C)[C@@H]2C(=O)O)c1ccc(O)cc1`, the “activity change, negative = inhibition” value is 10.1% (inactive).

As for `COc1ccc(/C=C/C(=O)O)cc1`, the “activity change, negative = inhibition” value is -15.8% (inactive).

Turning to `CC[C@H](C)[C@@H]1NC(=O)[C@H](Cc2ccc(O)cc2)NC(=O)[C@@H](N)CSSC[C@@H](C(=O)N2CCC[C@H]2C(=O)N[C@@H](CC(C)C)C(=O)NCC(N)=O)NC(=O)[C@H](CC(N)=O)NC(=O)[C@H](CCC(N)=O)NC1=O`, the “activity change, negative = inhibition” value was 5.37% (inactive).

`C[C@@H](O)[C@H]1C(=O)N2C(C(=O)[O-])=C(SC3Cn4cnc[n+]4C3)[C@H](C)[C@H]12` (stereo partly drawn): the “activity change, negative = inhibition” value is 5.8% (inactive).

Consider `OC[C@H]1OC([S-])[C@H](O)[C@@H](O)[C@@H]1O.[Au+]` (stereo partly drawn), for which the “activity change, negative = inhibition” value is 9.24% (inactive).

As to `Cc1cc(C)c(NC(=O)C[C@H](CC(=O)O)c2cccc3ccccc23)c(C(=O)N2CCC3(CCCC3)CC2)c1`, the “activity change, negative = inhibition” value was -21.9% (inactive).
